This is an account of results in PubChem BioAssay AID1839 (Johns Hopkins Ion Channel Center, 2009).

The whole screen tested about 2,400 compounds, of which about 220 (9.2%) were called active. The sample holds actives, similar compounds and a random draw of the others, so the mix is not that of the screen. A number with no mark means an inactive call.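 The calls were made as follows: active = signal change above the mean of dofetilide-free buffer controls plus 3 SD, so a positive margin; inactive = the rest.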

The test is described as follows: nonspecific flux effects in parental CHO-K1, confirmation, counter-screen for hERG block protection project, cell-based, CHO-K1 parental line, FluxOR thallium flux (AID 1839).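 Also: compounds applied alone with no dofetilide to cells lacking hERG.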 The following applies: CHO-K1 parental cells, FluxOR thallium flux fluorescence; at 10 µM. (The purpose of a counterscreen is to sort out artefacts and off-target activity.)
With `CC(Nc1ccc(F)cc1)=[N+](C)CCNS(=O)(=O)c1ccc(Cl)cc1`, the signal change vs control minus 3*SD hit threshold (margin above threshold, higher = more increase) is -34.8%.

Consider `CCOC(=O)N1CCN(C(=O)CN(c2ccc(OCC)cc2)S(C)(=O)=O)CC1`, for which the signal change vs control minus 3*SD hit threshold (margin above threshold, higher = more increase) is -29.2%.

For `CCc1ccc(NC(=S)Nc2cccc(OC)c2)cc1`, the signal change vs control minus 3*SD hit threshold (margin above threshold, higher = more increase) is -32.4%.

For `C/C(Nc1cccc(F)c1)=C(/C#N)C(N)=O`, the signal change vs control minus 3*SD hit threshold (margin above threshold, higher = more increase) is -24.1%.

In the case of `C=CCn1c(=S)[nH]c2sc3c(c2c1=O)CCCC3`, the signal change vs control minus 3*SD hit threshold (margin above threshold, higher = more increase) was 3.6% (active).

`CNC(=S)Nc1sc2c(c1C(=O)OC)CCC2`: the signal change vs control minus 3*SD hit threshold (margin above threshold, higher = more increase) is -15.1%.

On to `O=C(NC(=S)Nc1cccc(Cl)c1N1CCCCC1)c1ccco1`, for which the signal change vs control minus 3*SD hit threshold (margin above threshold, higher = more increase) was -27.7%.

Turning to `CCOC(=O)c1cccc(C(=O)Nc2nc3ccc(OC)cc3s2)n1`, the signal change vs control minus 3*SD hit threshold (margin above threshold, higher = more increase) was -31.4%.

With `Cc1cc2ccccn2c1C(=S)NC(=O)c1ccccc1`, the signal change vs control minus 3*SD hit threshold (margin above threshold, higher = more increase) was 2.8% (active).

In the case of `Oc1c(Cl)cc(Cl)cc1/C=N/c1ncn[nH]1`, the signal change vs control minus 3*SD hit threshold (margin above threshold, higher = more increase) was -9.1%.

Take `CC(=O)NC(CSC(CC(=O)c1ccco1)c1ccc(C)cc1)C(=O)O` (stereo unspecified): the signal change vs control minus 3*SD hit threshold (margin above threshold, higher = more increase) was -32.8%.

For the molecule `O=C1NC(=O)C2(COC(c3cccc([N+](=O)[O-])c3)OC2)S1` (stereo unspecified), the signal change vs control minus 3*SD hit threshold (margin above threshold, higher = more increase) was -28.4%.

For `CC(C)(C)c1ccc(C(=O)NC(=S)N2CCCCCC2)cc1`, the signal change vs control minus 3*SD hit threshold (margin above threshold, higher = more increase) was -12.4%.

Regarding `CN(C(=O)CSc1ncnc2sc(-c3ccccc3)cc12)C1CCS(=O)(=O)C1` (stereo unspecified), the signal change vs control minus 3*SD hit threshold (margin above threshold, higher = more increase) is 24.3% (active).

With `O=c1c(O)c(-c2cccs2)oc2ccc(Cl)cc12`, the signal change vs control minus 3*SD hit threshold (margin above threshold, higher = more increase) was 64.2% (active).

On to `Cc1cc(=O)[nH]c(SCC(=O)NC2CCCCC2)n1`, for which the signal change vs control minus 3*SD hit threshold (margin above threshold, higher = more increase) is -27%.

Regarding `CCOC(=O)c1nc(C)n(-c2ccc(Cl)cc2)n1`, the signal change vs control minus 3*SD hit threshold (margin above threshold, higher = more increase) was -24.3%.

`COC(=O)C1=C(C)NC2=C(C(=O)CCC2)C1c1ccc(-c2ccsc2C(=O)OC)o1` (stereo unspecified): the signal change vs control minus 3*SD hit threshold (margin above threshold, higher = more increase) is -17.8%.

Regarding `CC(=O)Oc1c(-c2ccc(Br)o2)oc2ccccc2c1=O`, the signal change vs control minus 3*SD hit threshold (margin above threshold, higher = more increase) was 63.5% (active).

For `CCc1ccc(/C=C/C(=O)C2C(=O)c3ccccc3C2=O)cc1`, the signal change vs control minus 3*SD hit threshold (margin above threshold, higher = more increase) is 15.2% (active).

Turning to `O=C(C1CC(=O)N(c2ccc3c(c2)OCCO3)C1)N1CCCC(C(F)(F)F)C1` (stereo unspecified), the signal change vs control minus 3*SD hit threshold (margin above threshold, higher = more increase) is -31.3%.

As for `CCN(CC)CCCN1C(=O)c2oc3ccccc3c(=O)c2C1c1cccs1` (stereo unspecified), the signal change vs control minus 3*SD hit threshold (margin above threshold, higher = more increase) was -15.9%.

`Cc1c(C(=O)N/N=C/c2ccccn2)nnn1-c1nonc1N`: the signal change vs control minus 3*SD hit threshold (margin above threshold, higher = more increase) is -22.2%.

In the case of `Cc1c(-c2ccn[nH]2)cc(NC(=O)c2ccc(Cl)cc2)c(=O)n1N`, the signal change vs control minus 3*SD hit threshold (margin above threshold, higher = more increase) was -40%.

Turning to `CCCn1c(SCC(=O)N2CCN(C(C)=O)CC2)nc2sc3c(c2c1=O)CCC3`, the signal change vs control minus 3*SD hit threshold (margin above threshold, higher = more increase) is -6.2%.

In the case of `COCCNC(=O)C(c1ccncc1)N(C(=O)Cn1nnc2ccccc21)c1ccc(OC)cc1` (stereo unspecified), the signal change vs control minus 3*SD hit threshold (margin above threshold, higher = more increase) was -24.4%.

For the molecule `NNC(=O)CNc1ccccc1Cl`, the signal change vs control minus 3*SD hit threshold (margin above threshold, higher = more increase) is -26%.

Take `c1ccc(-c2ccc(-c3ccncn3)cc2)cc1`: the signal change vs control minus 3*SD hit threshold (margin above threshold, higher = more increase) was -28.8%.

For `O=c1c(Cc2ccccc2)c(O)nc2n1CCCS2`, the signal change vs control minus 3*SD hit threshold (margin above threshold, higher = more increase) was -25.5%.

For `CC1=NN(C(=O)c2ccccc2Br)C(O)(c2ccc(Cl)cc2)C1` (stereo unspecified), the signal change vs control minus 3*SD hit threshold (margin above threshold, higher = more increase) was -36.1%.

Turning to `C=CCn1c(SCC(N)=O)nc2scc(-c3ccc(C)o3)c2c1=O`, the signal change vs control minus 3*SD hit threshold (margin above threshold, higher = more increase) was -20.7%.

As for `CCC1(c2ccc(Cl)cc2)NC(=S)N(c2ccc(C)cc2)N1` (stereo unspecified), the signal change vs control minus 3*SD hit threshold (margin above threshold, higher = more increase) was 18.9% (active).

Take `CC(C)(C)C(=O)NC(=S)N1CCOCC1`: the signal change vs control minus 3*SD hit threshold (margin above threshold, higher = more increase) is -15.9%.

Regarding `COc1ccc(C)cc1NC(=O)C(=O)NNC(=O)c1ccco1`, the signal change vs control minus 3*SD hit threshold (margin above threshold, higher = more increase) is 23.7% (active).

`O=c1oc2ccccc2c(Cl)c1CN1CCCCC1`: the signal change vs control minus 3*SD hit threshold (margin above threshold, higher = more increase) was -42.9%.

As for `O=C(NC(=S)Nc1ccccc1)c1ccc(Br)o1`, the signal change vs control minus 3*SD hit threshold (margin above threshold, higher = more increase) is -17.9%.

For `C=CCN(CC=C)C(=S)NC(=O)c1ccc(OC)c(Br)c1`, the signal change vs control minus 3*SD hit threshold (margin above threshold, higher = more increase) was 4.6% (active).

As for `Nc1nc(O)c(N=Nc2ccc(S(N)(=O)=O)cc2)c(=O)[nH]1`, the signal change vs control minus 3*SD hit threshold (margin above threshold, higher = more increase) is -32%.

As to `CC(C)CN1C(=O)/C(=C/c2cccs2)NC1=S`, the signal change vs control minus 3*SD hit threshold (margin above threshold, higher = more increase) is 32% (active).

Regarding `Cc1cccc(NC(=O)CCNC(=O)c2ccco2)c1C`, the signal change vs control minus 3*SD hit threshold (margin above threshold, higher = more increase) is -27.7%.

For `COc1ccc(NC(=O)CSCC(=O)Oc2c(OC)cccc2OC)cc1`, the signal change vs control minus 3*SD hit threshold (margin above threshold, higher = more increase) is -30.4%.

Take `CC(=O)c1c(C)[nH]c(-c2ccccc2)nc1=S`: the signal change vs control minus 3*SD hit threshold (margin above threshold, higher = more increase) was -20.4%.

On to `CC(C)c1ccc(OCC(=O)NN2C(=O)c3ccccc3C2=O)c(Br)c1`, for which the signal change vs control minus 3*SD hit threshold (margin above threshold, higher = more increase) was -24%.

As for `Cc1nn(C(=O)CNC(=O)c2ccccc2)c(C)c1C`, the signal change vs control minus 3*SD hit threshold (margin above threshold, higher = more increase) is -23.2%.

On to `COC(=O)c1c(NS(=O)(=O)c2ccc3ccccc3c2)sc2c1CCCC2`, for which the signal change vs control minus 3*SD hit threshold (margin above threshold, higher = more increase) was -22.4%.

As to `CC/C(=N\NC(=S)Nc1cccc(C)c1)c1ccccc1`, the signal change vs control minus 3*SD hit threshold (margin above threshold, higher = more increase) was -31.9%.

For the molecule `CCCc1cc(C(=O)NNC(=S)Nc2cccc(C)c2)cs1`, the signal change vs control minus 3*SD hit threshold (margin above threshold, higher = more increase) was -32.4%.

On to `Cc1ccc(Cc2c[nH]c(=S)s2)cc1`, for which the signal change vs control minus 3*SD hit threshold (margin above threshold, higher = more increase) is -4.6%.

For the molecule `CCCCN(CCCC)C(=S)NC(=O)c1ccccc1Cl`, the signal change vs control minus 3*SD hit threshold (margin above threshold, higher = more increase) was 39.6% (active).

In the case of `c1ccc(-c2n[nH]c(-c3ccccn3)n2)cc1`, the signal change vs control minus 3*SD hit threshold (margin above threshold, higher = more increase) is -23.5%.

For `O=C1C2CC=CCC2C(=O)N1c1ccc(Cc2ccncc2)cc1` (stereo unspecified), the signal change vs control minus 3*SD hit threshold (margin above threshold, higher = more increase) is -16%.
